Results on three molecules are retold here after PubChem BioAssay (EPA / NIEHS).

Activity calls are given as the source filed them. How the source made its calls: active means hit-call score of the fitted dose curve at least 0.9, where 1 is the maximum; inactive means score below 0.9.

Read-out in test [1]: Fatty acid synthase (Homo sapiens) (UniProt P49327)
As to the kind of experiment: LTEA_HepaRG_FASN: Life Technologies and Expression Analysis (LTEA) Assay for Fatty Acid Synthase (FASN) using HepaRG (AID 2283448). The conditions noted are these: mRNA level, 48 h; actives raise or lower the signal. Put shortly: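 In human HepaRG cultures, 48 h chemical exposure (up to 100 uM, 0.5% DMSO) preceded TaqMan qRT-PCR of FASN.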

Read-out in test [2]: Cyclin Dependent Kinase Inhibitor 1A (CDKN1A), CDKN1A (gene 1026)
The experiment in a line: LTEA_HepaRG_CDKN1A: Life Technologies and Expression Analysis (LTEA) Assay for Cyclin Dependent Kinase Inhibitor 1A (CDKN1A) using HepaRG (AID 2283450). The conditions noted are these: mRNA level, 48 h; actives raise or lower the signal. Put shortly:
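Cryopreserved HepaRG cells were plated and cultured 48 h, then switched to serum-free induction medium. Chemicals (eight half-log concentrations, top 100 uM, 0.5% DMSO) were applied for 48 h. Lysates underwent qRT-PCR for CDKN1A with housekeeping normalization.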

Read-out in test [3]: Cyclin D1 (CCND1), CCND1 (gene 595)
As to the kind of experiment: LTEA_HepaRG_CCND1: Life Technologies and Expression Analysis (LTEA) Assay for Cyclin D1 (CCND1) using HepaRG (AID 2283451).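 On AC50: TaqMan qRT-PCR transcript level normalised to ACTB GAPDH and POLR2A housekeeping genes.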 The conditions noted are these: mRNA level, 48 h; actives raise or lower the signal. Put shortly: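 Human liver HepaRG line; 48 h dosing, 8 conc. ≤100 uM, 0.5% DMSO; TaqMan qRT-PCR mRNA, 3 housekeeping genes; bidirectional curve fit vs DMSO.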

Read-out in test [4]: catalase (CAT), CAT (gene 847)
The experiment in a line: LTEA_HepaRG_CAT: Life Technologies and Expression Analysis (LTEA) Assay for catalase (CAT) using HepaRG (AID 2283452). The conditions noted are these: mRNA level, 48 h; actives raise or lower the signal. Put shortly:
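Expression of CAT was quantified by TaqMan qRT-PCR with ACTB/GAPDH/POLR2A normalization after 48 h chemical exposure of HepaRG. Eight-point half-log series, top 100 uM, in 0.5% DMSO; gain or loss fitted against vehicle.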

Read-out in test [5]: flavin-containing dimethylaniline monooxygenases 3 (FMO3), FMO3 (gene 2328)
The experiment in a line: LTEA_HepaRG_FMO3: Life Technologies and Expression Analysis (LTEA) Assay for flavin-containing dimethylaniline monooxygenases 3 (FMO3) using HepaRG (AID 2283453). The conditions noted are these: mRNA level, 48 h; actives raise or lower the signal. Put shortly: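 Eight-point concentration-response in serum-free HepaRG cultures (top 100 uM, 0.5% DMSO, 48 h). Read-out: FMO3 mRNA level normalized to three endogenous control genes, fitted bidirectionally versus vehicle.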

Read-out in test [6]: Cytochrome P450 (CYP1A1), CYP1A1 (gene 1543)
As to the kind of experiment: LTEA_HepaRG_CYP1A1: Life Technologies and Expression Analysis (LTEA) Assay for Cytochrome P450 (CYP1A1) using HepaRG (AID 2283454). The conditions noted are these: mRNA level, 48 h; actives raise or lower the signal. In outline: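 Induction of CYP1A1 mRNA in a human hepatic cell line was measured 48 h after dosing, with 1 mM phenobarbital as induction positive control and 0.5% DMSO vehicle as baseline for bidirectional curve fitting.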

Read-out in test [7]: CFLAR gene, CFLAR (gene 8837)
The experiment in a line: LTEA_HepaRG_CFLAR: Life Technologies and Expression Analysis (LTEA) Assay for CFLAR gene using HepaRG (AID 2283455). The conditions noted are these: mRNA level, 48 h; actives raise or lower the signal. Put shortly: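 Transcript level by qRT-PCR (normalized to ACTB, GAPDH and POLR2A) after 48 h chemical exposure of HepaRG cells, top concentration 100 uM with half-log steps, 0.5% DMSO vehicle, duplicates; fitted bidirectionally against DMSO baseline.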

Read-out in test [8]: Forkhead box O1 (FOXO1), FOXO1 (gene 2308)
As to the kind of experiment: LTEA_HepaRG_FOXO1: Life Technologies and Expression Analysis (LTEA) Assay for Forkhead box O1 (FOXO1) using HepaRG (AID 2283456). The conditions noted are these: mRNA level, 48 h; actives raise or lower the signal. In outline: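 FOXO1 transcript quantified by qRT-PCR after 48 h chemical exposure (top 100 uM, half-log steps, 0.5% DMSO) of HepaRG cells, housekeeping-normalized (ACTB/GAPDH/POLR2A). Changes fitted in both directions relative to vehicle.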

Read-out in test [9]: growth arrest and DNA damage 45 (GADD45A), GADD45A (gene 1647)
The experiment in a line: LTEA_HepaRG_GADD45A: Life Technologies and Expression Analysis (LTEA) Assay for growth arrest and DNA damage 45 (GADD45A) using HepaRG (AID 2283458). The conditions noted are these: mRNA level, 48 h; actives raise or lower the signal. In outline: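 Eight-point concentration-response in HepaRG cells: 48 h chemical exposure, 0.5% DMSO vehicle, top dose 100 uM. Normalized qRT-PCR mRNA readout with bidirectional fitting relative to DMSO.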

Read-out in test [10]: Forkhead box O3 (FOXO3), FOXO3 (gene 2309)
The experiment in a line: LTEA_HepaRG_FOXO3: Life Technologies and Expression Analysis (LTEA) Assay for Forkhead box O3 (FOXO3) using HepaRG (AID 2283459). The conditions noted are these: mRNA level, 48 h; actives raise or lower the signal. In outline:
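FOXO3 transcript measured by qRT-PCR (normalized to ACTB, GAPDH, POLR2A) after 48 h exposure of HepaRG cells in serum-free induction medium. Duplicates, eight half-log concentrations up to 100 uM, 0.5% DMSO; gain or loss fitted against DMSO.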

Read-out in test [11]: ABC Transporter (ABCB1), ABCB1 (gene 5243)
The experiment in a line: LTEA_HepaRG_ABCB1: Life Technologies and Expression Analysis (LTEA) Assay for ABC Transporter (ABCB1) using HepaRG (AID 2283460). The conditions noted are these: mRNA level, 48 h; actives raise or lower the signal. In outline: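 ABCB1 transcript level measured by TaqMan qRT-PCR against three housekeeping genes after 48 h chemical exposure of differentiated HepaRG cells. Top concentration 100 uM, half-log steps, eight points, 0.5% DMSO vehicle; bidirectional fit relative to DMSO.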

Read-out in test [12]: growth arrest and DNA damage 45 (GADD45B), GADD45B (gene 4616)
As to the kind of experiment: LTEA_HepaRG_GADD45B: Life Technologies and Expression Analysis (LTEA) Assay for growth arrest and DNA damage 45 (GADD45B) using HepaRG (AID 2283461). The conditions noted are these: mRNA level, 48 h; actives raise or lower the signal. Put shortly: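 Values are bidirectional concentration-response fits against 0.5% DMSO controls. Underlying data: qRT-PCR mRNA levels in human HepaRG liver cells treated 48 h in serum-free induction medium, eight concentrations topping at 100 uM.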

Read-out in test [13]: ABC Transporter (ABCC3), ABCC3 (gene 8714)
The experiment in a line: LTEA_HepaRG_ABCC3: Life Technologies and Expression Analysis (LTEA) Assay for ABC Transporter (ABCC3) using HepaRG (AID 2283462). The conditions noted are these: mRNA level, 48 h; actives raise or lower the signal. In outline:
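Differentiated HepaRG liver cells receive test chemicals at eight concentrations (max 100 uM) for 48 h. Expression of ABCC3 is quantified by qRT-PCR against ACTB, GAPDH and POLR2A, and activity is fitted in both directions against the DMSO control.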

Read-out in test [14]: ABC Transporter (ABCB11), ABCB11 (gene 8647)
As to the kind of experiment: LTEA_HepaRG_ABCB11: Life Technologies and Expression Analysis (LTEA) Assay for ABC Transporter (ABCB11) using HepaRG (AID 2283463). The conditions noted are these: mRNA level, 48 h; actives raise or lower the signal. In outline:
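ABCB11 transcript levels quantified by TaqMan qRT-PCR against three housekeeping genes after 48 h chemical exposure of HepaRG cultures. Concentrations up to 100 uM in half-log steps, 0.5% DMSO vehicle; both induction and suppression scored.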

Read-out in test [15]: ABC Transporter (ABCC2), ABCC2 (gene 1244)
As to the kind of experiment: LTEA_HepaRG_ABCC2: Life Technologies and Expression Analysis (LTEA) Assay for ABC Transporter (ABCC2) using HepaRG (AID 2283464). The conditions noted are these: mRNA level, 48 h; actives raise or lower the signal. Put shortly:
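Gene expression of ABCC2 was determined by qRT-PCR in HepaRG cells exposed 48 h to chemicals (highest 100 uM, half-log dilutions). Activity was fitted in both directions relative to 0.5% DMSO vehicle.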

Read-out in test [16]: Broad substrate specificity ATP-binding cassette transporter ABCG2 (Homo sapiens) (UniProt Q9UNQ0)
As to the kind of experiment: LTEA_HepaRG_ABCG2: Life Technologies and Expression Analysis (LTEA) Assay for ABC Transporter (ABCG2) using HepaRG (AID 2283465). The conditions noted are these: mRNA level, 48 h; actives raise or lower the signal. In outline:
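ABCG2 transcript was quantified by TaqMan qRT-PCR against three housekeeping genes in HepaRG cells. Cells were treated in duplicate for 48 h across an 8-point half-log series up to 100 uM, with 0.5% DMSO vehicle. Gain or loss versus DMSO was fit.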

Read-out in test [17]: ATP-citrate lyase (ACLY), ACLY (gene 47)
As to the kind of experiment: LTEA_HepaRG_ACLY: Life Technologies and Expression Analysis (LTEA) Assay for ATP-citrate lyase (ACLY) using HepaRG (AID 2283466). The conditions noted are these: mRNA level, 48 h; actives raise or lower the signal. In outline: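 ACLY mRNA quantified by qRT-PCR on Fluidigm arrays against three housekeeping genes, after 48 h chemical treatment of HepaRG cells (top concentration 100 uM, half-log steps, 0.5% DMSO vehicle). Up- or down-regulation fitted relative to DMSO.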

Read-out in test [18]: Peroxisomal acyl-coenzyme A oxidase 1 (ACOX1) gene, ACOX1 (gene 51)
The experiment in a line: LTEA_HepaRG_ACOX1: Life Technologies and Expression Analysis (LTEA) Assay for Peroxisomal acyl-coenzyme A oxidase 1 (ACOX1) gene using HepaRG (AID 2283467). The conditions noted are these: mRNA level, 48 h; actives raise or lower the signal. Put shortly:
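ACOX1 transcript levels were quantified by TaqMan qRT-PCR against three housekeeping genes after 48 h chemical exposure of differentiated human HepaRG cells. Exposure used eight half-log steps topping at 100 uM, 0.5% DMSO vehicle, in duplicate. Bidirectional curve fits were made relative to DMSO.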

A short description of test [19]: CEETOX_H295R_TESTO: CeeTox H295R High-throughput Steroidogenesis Assay for Testosterone (TESTO) (AID 2283457).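 Further: cells exposed to chemicals for 48 h before medium collection.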 The conditions noted are these: actives raise or lower the signal. Put shortly: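 Testosterone synthesis is assessed in human adrenocortical H295R cells after 48 h of chemical exposure, using HPLC-MS/MS of extracted medium. Activity is fitted in both directions against DMSO control.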

Read-out in test [20]: Cyclin D2 (CCND2), CCND2 (gene 894)
The experiment in a line: LTEA_HepaRG_CCND2: Life Technologies and Expression Analysis (LTEA) Assay for Cyclin D2 (CCND2) using HepaRG (AID 2283449). The conditions noted are these: mRNA level, 48 h; actives raise or lower the signal. Put shortly:
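CCND2 transcript levels, quantified by qRT-PCR and normalised to three housekeeping genes, were fitted bidirectionally against 0.5% DMSO. HepaRG cultures were dosed 48 h in duplicate with an 8-point half-log series up to 100 uM.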

Sequence of Fatty acid synthase (Homo sapiens) (P49327 whole entry, looked up): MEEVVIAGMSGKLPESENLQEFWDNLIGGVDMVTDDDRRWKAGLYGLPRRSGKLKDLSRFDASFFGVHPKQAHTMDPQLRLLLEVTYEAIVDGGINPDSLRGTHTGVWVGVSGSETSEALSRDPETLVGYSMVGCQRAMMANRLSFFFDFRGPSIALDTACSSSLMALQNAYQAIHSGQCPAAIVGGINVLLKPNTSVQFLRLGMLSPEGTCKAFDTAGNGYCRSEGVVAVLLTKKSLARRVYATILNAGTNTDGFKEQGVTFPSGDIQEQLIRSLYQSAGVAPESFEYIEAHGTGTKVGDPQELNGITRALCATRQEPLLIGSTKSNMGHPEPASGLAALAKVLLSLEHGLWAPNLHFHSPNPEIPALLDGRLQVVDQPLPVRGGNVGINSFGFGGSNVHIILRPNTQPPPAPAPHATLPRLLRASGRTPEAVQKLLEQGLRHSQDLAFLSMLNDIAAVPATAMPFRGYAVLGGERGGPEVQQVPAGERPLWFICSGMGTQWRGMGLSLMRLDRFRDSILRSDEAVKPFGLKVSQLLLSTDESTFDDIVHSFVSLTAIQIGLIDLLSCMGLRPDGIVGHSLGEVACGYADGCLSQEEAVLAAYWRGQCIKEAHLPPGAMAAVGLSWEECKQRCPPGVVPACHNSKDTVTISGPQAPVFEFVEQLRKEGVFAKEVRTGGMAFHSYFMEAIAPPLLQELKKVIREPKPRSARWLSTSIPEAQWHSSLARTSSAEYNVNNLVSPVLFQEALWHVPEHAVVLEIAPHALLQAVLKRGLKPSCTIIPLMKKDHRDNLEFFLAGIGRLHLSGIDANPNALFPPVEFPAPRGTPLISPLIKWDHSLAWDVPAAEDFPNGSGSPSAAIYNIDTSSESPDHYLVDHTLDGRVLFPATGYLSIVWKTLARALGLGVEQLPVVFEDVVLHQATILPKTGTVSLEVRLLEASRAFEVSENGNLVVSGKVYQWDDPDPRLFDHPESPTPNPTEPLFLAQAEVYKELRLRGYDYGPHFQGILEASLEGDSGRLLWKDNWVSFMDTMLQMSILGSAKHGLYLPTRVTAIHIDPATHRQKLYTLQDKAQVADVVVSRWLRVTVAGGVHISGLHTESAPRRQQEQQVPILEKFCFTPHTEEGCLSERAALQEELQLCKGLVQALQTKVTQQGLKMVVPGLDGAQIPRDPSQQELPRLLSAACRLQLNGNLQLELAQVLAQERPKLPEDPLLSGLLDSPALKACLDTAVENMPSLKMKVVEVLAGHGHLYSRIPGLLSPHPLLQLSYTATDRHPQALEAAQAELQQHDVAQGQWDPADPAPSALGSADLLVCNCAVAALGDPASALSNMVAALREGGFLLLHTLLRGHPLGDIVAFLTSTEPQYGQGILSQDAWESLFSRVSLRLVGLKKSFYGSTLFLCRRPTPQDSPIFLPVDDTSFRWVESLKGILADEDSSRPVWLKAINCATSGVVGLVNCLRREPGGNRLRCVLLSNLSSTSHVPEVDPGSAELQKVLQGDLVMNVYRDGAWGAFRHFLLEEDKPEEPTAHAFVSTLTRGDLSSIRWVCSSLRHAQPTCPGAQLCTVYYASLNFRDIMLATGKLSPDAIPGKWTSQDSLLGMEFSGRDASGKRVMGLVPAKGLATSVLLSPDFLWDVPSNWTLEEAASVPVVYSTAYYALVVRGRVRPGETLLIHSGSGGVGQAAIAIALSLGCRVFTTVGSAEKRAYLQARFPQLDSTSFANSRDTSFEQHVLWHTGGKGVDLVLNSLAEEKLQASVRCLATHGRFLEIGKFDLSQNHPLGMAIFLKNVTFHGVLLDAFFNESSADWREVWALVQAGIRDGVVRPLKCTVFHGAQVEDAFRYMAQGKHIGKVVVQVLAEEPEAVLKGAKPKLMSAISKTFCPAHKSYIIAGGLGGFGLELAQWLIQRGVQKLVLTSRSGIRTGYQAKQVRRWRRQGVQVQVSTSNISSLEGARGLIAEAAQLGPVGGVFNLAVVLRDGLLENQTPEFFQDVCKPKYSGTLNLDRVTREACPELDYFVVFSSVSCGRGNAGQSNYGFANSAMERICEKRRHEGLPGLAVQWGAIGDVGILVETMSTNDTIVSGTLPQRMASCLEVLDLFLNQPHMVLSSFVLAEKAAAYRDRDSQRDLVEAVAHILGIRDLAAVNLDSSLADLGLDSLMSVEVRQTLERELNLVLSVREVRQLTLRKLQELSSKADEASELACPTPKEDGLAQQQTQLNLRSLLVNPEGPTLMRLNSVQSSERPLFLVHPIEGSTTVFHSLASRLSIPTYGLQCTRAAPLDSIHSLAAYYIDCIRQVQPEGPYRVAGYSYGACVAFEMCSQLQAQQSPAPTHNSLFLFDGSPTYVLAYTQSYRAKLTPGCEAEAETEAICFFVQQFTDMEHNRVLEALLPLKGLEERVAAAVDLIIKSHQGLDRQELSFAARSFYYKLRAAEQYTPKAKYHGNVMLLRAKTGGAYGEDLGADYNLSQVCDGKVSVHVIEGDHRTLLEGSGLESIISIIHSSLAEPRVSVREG
Sequence of Broad substrate specificity ATP-binding cassette transporter ABCG2 (Homo sapiens) (Q9UNQ0 whole entry, looked up): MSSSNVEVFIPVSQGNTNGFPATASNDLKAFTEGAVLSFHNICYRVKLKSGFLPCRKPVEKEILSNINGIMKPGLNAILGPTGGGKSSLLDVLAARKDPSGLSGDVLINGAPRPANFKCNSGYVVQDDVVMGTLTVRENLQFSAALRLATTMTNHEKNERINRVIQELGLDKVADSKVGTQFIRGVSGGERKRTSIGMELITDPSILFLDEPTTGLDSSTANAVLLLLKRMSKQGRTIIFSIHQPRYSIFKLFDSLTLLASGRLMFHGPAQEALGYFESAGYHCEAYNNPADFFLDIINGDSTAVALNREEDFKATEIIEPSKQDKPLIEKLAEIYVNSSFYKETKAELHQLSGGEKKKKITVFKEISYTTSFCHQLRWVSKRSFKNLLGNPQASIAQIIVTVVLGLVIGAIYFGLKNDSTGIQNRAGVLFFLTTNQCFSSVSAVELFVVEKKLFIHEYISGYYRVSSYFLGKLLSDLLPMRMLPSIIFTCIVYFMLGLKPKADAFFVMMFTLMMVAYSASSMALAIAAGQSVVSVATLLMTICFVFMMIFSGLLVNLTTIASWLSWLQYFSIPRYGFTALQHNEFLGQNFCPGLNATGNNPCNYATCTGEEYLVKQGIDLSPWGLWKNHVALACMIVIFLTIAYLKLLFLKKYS

As for `C#CCC1=C(C)C(OC(=O)C2C(C=C(C)C)C2(C)C)CC1=O` (stereo unspecified), the molecule was called inactive in test [1], in test [2], in test [3], in test [4], in [5] and in test [7]. Besides, the call in test [8], in test [9], in [10], in test [11], in [12] and in test [13] was inactive. For the same molecule, the result in test [14], in test [17] and in test [18] was inactive. The AC50 (usually the concentration at which the activity in the assay is half-maximal) was 49.8 µM (active) in [6], 19.6 µM (active) in [15] and 9.87 µM (active) in test [16].
As to `COc1ccc(C(=CC(=O)N2CCOCC2)c2ccc(Cl)cc2)cc1OC`, the result in [1], in [2], in test [3], in test [4], in [5] and in [7] was inactive. Also, the call in [8], in test [9], in [10], in test [11], in test [12] and in test [13] was inactive. The call in test [14], in test [16], in test [17] and in test [18] was inactive. The concentration at half-maximal activity (AC50) was 50 µM (active) in [6], 32.8 µM (active) in test [19] and 11 µM (active) in [15].
For the molecule `C=C(C)[C@H]1Cc2c(ccc3c2O[C@@H]2COc4cc(OC)c(OC)cc4[C@@H]2C3=O)O1`, the AC50 in [1] was 20.8 µM (active); in test [2] it was 1.41 µM (active); in [3], 22.8 µM (active); in test [4] it was 1.75 µM (active); in test [5] it was 5.89 µM (active); in [6], 2.44 µM (active). Also, the AC50 in test [8] is 11.7 µM (active); in test [9] it was 6.57 µM (active); in test [11], 18.6 µM (active); in test [12], 16.5 µM (active); in [14] it was 7.9 µM (active); in test [15], 15.2 µM (active). Moreover, the concentration at half-maximal activity (AC50) in test [16] is 1.18 µM (active); in [18] it was 11.7 µM (active). Moreover, the call in test [20], in [7], in test [10], in test [13] and in test [17] was inactive.
